The values below come from the supplement of paper PMC10105736.

Unmarked numbers belong to inactive results.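 Rule for the calls: active = MAPPIT score above the 99th percentile of random reference set scores in the same batch; inactive = at or below it.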

Holding throughout (assay): MAPPIT interaction score (arbitrary units); higher = stronger binary interaction signal, active = hit call of the paper
One test addresses CG13510. To be noted: MAPPIT configuration: N-N; pair source set: Lit-BS-16.
Another test has as its target CG14074. As to conditions: MAPPIT configuration: N-N.
The target in the next test is GstO3. As to conditions: MAPPIT configuration: N-N; pair source set: DPIM.
A further test addresses Su(var)2-10. As to conditions: MAPPIT configuration: N-C; pair source set: screen_3.
Another test deals with TrxT. As to conditions: MAPPIT configuration: N-N; pair source set: screen_2.
A further test concerns the target CG13843. As to conditions: MAPPIT configuration: N-C; pair source set: screen_3.
The target of another test is Os-C. As to conditions: MAPPIT configuration: N-N; pair source set: RRS.
The next test deals with CG1316. As to conditions: MAPPIT configuration: N-N; pair source set: Curagen_high_conf.
Another test has as its target CG13476. As to conditions: MAPPIT configuration: N-N; pair source set: Lit-BS-16.
For another test, the target named is CG9795. To be noted: MAPPIT configuration: N-N; pair source set: Curagen_high_conf.
Another test addresses CG13494. To be noted: MAPPIT configuration: N-C; pair source set: screen_3.
For a further test, the target named is CG13901. To be noted: MAPPIT configuration: N-N; pair source set: Finley_Y2H.
The next test concerns the target CG5862. To be noted: MAPPIT configuration: N-N; pair source set: Curagen_high_conf.
The target of a further test is RpLP1. To be noted: MAPPIT configuration: N-N; pair source set: Curagen_low_conf.
A further test concerns the target CG13840. As to conditions: MAPPIT configuration: N-N; pair source set: Curagen_low_conf.
Another test addresses CG5674. To be noted: MAPPIT configuration: N-N; pair source set: screen_2.
The next test concerns the target Klp98A. As to conditions: MAPPIT configuration: N-N; pair source set: screen_1.
For a further test, the target named is Rpn13. As to conditions: MAPPIT configuration: N-N; pair source set: screen_2.
A further test addresses CG13560. To be noted: MAPPIT configuration: N-N; pair source set: Finley_Y2H.
The next test addresses CG13965. As to conditions: MAPPIT configuration: N-C; pair source set: screen_4.
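Note: HEK293T cells with Epo stimulation, STAT-responsive firefly luciferase reporter, fold induction versus unstimulated cells divided by the larger fold induction of two negative controls lacking either bait or prey.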

B1: Grip75 (protein)
chain: MIHDLLLACRSHNPEQLGIKAFNETTVIDQFIHPCEREIFMDIIKIIKVYQEVEQFTHSSGRKSDTHGELPDSLHGYYLLNLAKGIEMALEEYYAEIGRLEKYCLGNERNSLSYVYNALYAKFPLLVFMRNLITEIHVLNLRGCVLLHNLHQQCEHGDIQLEKAIKIIMKPVKNAFFSSLAHWLLFGVIDDVHSEFFIKFTPTDAVDGSSFSKSATCSLLSAEKNPEDYIWQYEVNMSQLPGFFSIVLAEKVLFVGQTVLVFKMGRNVKVKNKTDPLAAKLAELDSDDIYQLWSGRESEFFKMVVDLSNEDTINVFRLEKVIIDIKNYVSARLSEIAVNEVDLERQMGLIKDFFLLGRGEFYLEFCSQMVGTMETYREERFKNVTRSFELAATVTGITDDLDKFSLICQRSTSEPDDTSDFNFLQGLSLKYEYEWPLNLLFSPTTIERYNNIFRFLLIIRTYQYEIQRVWAKQTWRAKSAKDVPPNNKIITLRNYLMFFLNNMQYYIQVDVLESQFGILMNVIKSRSDFEVIQRAHTVFLANVLSHCFLLNESETQLNVTGSQNRNPIYGTLLKLFGICEKFAHMTQTKDPSDDLEDEVDQLNESFGVQIASLIQLLVDVKSASCLGPLSQLLLRLDFNCWFSASHNTSA
For B1, in the test with CG13510, the MAPPIT interaction score is 0.427.

B2: PI31 (protein)
chain: MESGSTAKTGDFFYGWDLLYKTVKADVSKKSDLLIALVHFLLTKHYNFRCVGVGDDKTLPEEEGSELLPDSWNDDDTKYSLRYVHDKMLYLLLGHITEGSLLINLLDINTKKVSNICVEPETLVPEVKGGITTIMPSASEIVERYRRELLDPVFTGNSREVTTQTTNSPRPIGSDPDPLRIGEPRRGGSFIPSAFEPRPFGFPDVGRGDLDPLGRGGHGNLFSFPSRPNMGPGPVPRFDPFNPLNPNRPGQGGINPDHMRPPDWNPDYYM
B2: the MAPPIT interaction score with CG14074 (pair source set: screen_1) was -0.274; in the test with GstO3, 0.447.

B3: z (protein)
chain: MSAQGEGGGAGGSGGGGAGSDGGGNAGQSSTGSGTVAVTNGGNSSAKNQLPLTPRFTAEEKEVLYTLFHLHEEVIDIKHRKKQRNKYSVRETWDKIVKDFNSHPHVSAMRNIKQIQKFWLNSRLRKQYPYRDGSSSNLSSGSAKISSVSVSVASAVPQQQQQQHHQQHDSVKVEPEYQISPDASEHNPQADTFDEIEMDANDVSEIDEDPMEQQQQQQQEAQAQAQAQAQAQAQVQSAAAEMQKMQQVNAVAAAAAANATMINTHQINVDQISAEKLTLNDLLHFKTARPREEIILIKHPEATATQIHTIPTQAQQHPMATITAGGYNQQIISEIKPQQITLAQYQAQQQQQAQAQAQAQAQAQAQAQAQAQAQAQAQQLAQQQLAAAQHQQLAAAVQVHHQQQQQQQAAVAVQQQQAAAAAAVKMQLTAATPTFTFSALPTVTAATTVPAAVPVPVATASSGSANSVAVNTSTASSVSINNTSLGGGGGNGATNSSATAADSFEERMNYFKIREAELRCKEQQLATEAKRIELNKAQDELKYMKEVHRLRVEELTMKIRILQKEEEQLRKCSTS
With B3, the MAPPIT interaction score with CG14074 (pair source set: screen_2) is -0.404; with Su(var)2-10, 1.09; with TrxT it was -0.122.

B4: Dpit47 (protein)
chain: MKQMAAQKAWTDEERLELAAQLDAELDAFIDGLEKKRYEEGWPEDRWQEEMDKHPFFMKRAPQPGDDVHPMFEGLQKLKYDPEENTRDELALNYKEDGNFYMKHKKFRMAIYSFTEGIKTKTDNPDVLAVLYNNRSAAHFFIKNYRSSLSDAQRALFYKPDYTKARWRSAQCAYELERFDLCTQMCEELLEVDVDNEVAIALLHKNKMKKLEIERNQRKEAAEAKRRLTRFHRLRDAIEQRAIKFDDQKVGKKDVLSEELLYPKFLPLEDHPVHLDEDGSTLIWPAAFSYPEFLYSDFYQQLPETTTMRDCLATLLTEKLPYDKAHNYRLGNVHVYYENRKVGCVHKVDEEKQLAEIIAEKGFFVSGGALLFYVVHKDSRVEQEFINERRRPMVYS
As for B4, the MAPPIT interaction score in the test with CG13843 was 3.75 (active); with Os-C, 1.52.

B5: poly (protein)
chain: MATSVLLACGLNEQKLPGFVHISEESNVDASFLISCVLGQRLRISNAGTLLVCLQHHYQHYFNAGMRLGYNTNIFQGKTLGVIDVLSDMAGEGLASKWLTNTEGQTLTDQLVEDIRAQVERNYASRNSYTVLIDNLSILFNLGASKLQVQQFCQDLAALGKEREKLTVITKLSNSDIYQLTDNNVAKLGQVRIQVLRLKSGVFREVDGKLLIERVLDEGNYACEETRKEVLYKVNDRNVKVFAPGEIGVKV
For the molecule B5, the MAPPIT interaction score in the test with CG1316 is 0.569.

B6: Nin (protein)
chain: MEVSADPYEQKLYQMFRSCETQCGLLDEKSLLKLCSLLELRDQGSALIASLGGSHQLGVSFGQFKEALLNFLGSEFDGNTSSGFIERSLVITDEPLNNTYIESPPESSDREVSPKLVVGTKKYGRRSRPQQGIYELSVTDSDNTDEDQLQQQQNQRSLNGCDELGVQVQRSSSQSDLPGSRRLRSVHTSGSKLKRCASLPARRKMNSNTTGATTSPTAAAKLKQLSIQSQAQHSSSVESLDTVTPQQLETISVHSIMEAWELASIPNTRNLLHVLGFDEEEEVNLQQLTKALEEELRGIDGDHEQSNMLRALAALQATELGNYRLAYRQQHEENLKLRADNKAANQRVALLAVEVDERHASLEDNSKKQVQQLEQRHASMVREITLRMTNDRDHWTSMTGKLEAQLKSLEQEEIRLRTELELVRTENTELESEQQKAHIQITELLEQNIKLNQELAQTSSSIGGTPEHSPLRPRRHSEDKEEEMLQLMEKLAALQMENAQLRDKTDELTIEIESLNVELIRSKTKAKKQEKQEKQEDQESAATATKRRGDSPSKTHLTEESPRLGKQRKCTEGEQSDASNSGDWLALNSELQRSQSQDEELTSLRQRVAELEEELKAAKEGRSLTPESRSKELETSLEQMQRAYEDCEDYWQTKLSEERQLFEKERQIYEDEQHESDKKFTELMEKVREYEEQFSKDGRLSPIDERDMLEQQYSELEAEAAQLRSSSIQMLEEKAQEISSLQSEIEDLRQRLGESVEILTGACELTSESVAQLSAEAGKSPASSPISYLWLQSTIQEPAKSLADSKDEATASAIELLGGSPSHKTASRNNLTTSETSIFSTTPFESSQSGPSPTNSGNSNAYGANPGPAPISKPKRSQSPQQAAASEGEIADCETSSTASGKSFESNSKTSCLSHEKCSSPSALKEELKRLKFFELSLKEQIKDLSLQRDGLVMELQQLQEARPVLEKAYARTTHPTLQQRLNQLELRNRHLQNVIKQQQHYTESLMQQSWRQHQVELNDLHSRIETQGVLLADQTQRLQSADILVKDLYVENSHLTATVQRLEQQRARVNLIHQQQQQQRLVGGGLPGMP
Turning to B6, the MAPPIT interaction score with CG13476 is 0.125; in the test with CG9795, 4.19 (active).

B7: CG5021 (protein)
chain: MASATVRNVPLLDDDTIPFGEEDEMRDPSRAGQKYTHPYVTFFHLFFRGAAILIYMFCGWFSDSFITSFVFVVLFLSADFWTVKNISGRLLVGLRWWNYVDDDGVSHWVFESKNSESYQSRVNKNEQRIFWLGLILCPVFWGLFFLFALFGLKFKWLLLVMIAIALNAANLYGYVKCNYGANKDLNSAATDFVKTQFFKNAVDIMTRPSGAPPPTNVRPTGVV
With B7, the MAPPIT interaction score with CG13494 is 0.956.

B8: Ufl1 (protein)
chain: MGSDWDEIKRLAADFQKAQLTSTLQKLSERNCVEIVTLLLEKQMLEVVFTNDGKEYITPDHLEREIQDELYVNGGRANLVEVSKTLNVDLSRIELLAERISAENQSVHLVLGQLIDEDYISHIAQEINEKLVQRGEVSISELASQFDLPSDFLQHDVVEKHLGKIIKGRQDASNPRVFFTQAYIQRCKAKIRGALAAITRPINVAVILQKIGVQEKIFYSLLDEIAPAGQVTSKQANSQYVPHIYAKTQADWVNSFYKQNSFLEYDAIQKLGISDAKSYIRKQFPNEEFLYLKRVALGARLVELTVVTALNECSATKQYLDLTTILPSNLSEEDIEEVFSTIMAQKHSNPSNFVYLDGIVFSQPYLAQLVQPCQALAESQAKAAIDGGVYQQYIVEKTLAQKGNVSTQELEDEGKVDKRDERRKKASSGKAGGGAQGRETKTKSTKKHQRGKAAAQFDSDDEDDAQQGSRGGGGASKKAVKPLELVKTADIVKLITASLEEEGLEHLSKSIASLYTNQFNQTALARAQELFEATPQTNRRQTHAAIQDRINTLLIDIRLYEKGLKLFPQDTQTQLVKYLLKSLGNEICNELSLYVASECNLTVKNTNLNVDQRNKLAQECEAQYRAALLEQNKALNKSIDDFELATETVLKTCSMIIKKVDKKKDRLLIADHKKKLQKQLLECNEPALLLHLAALILFTTITGSILHASGKFVSAILQHIRGSLNEDQNALLLRYHDLVLQVLQAIPDSNESKLANEHLQTMQNQVVELAQNFSRASISKAD
For the molecule B8, the MAPPIT interaction score was 1.55 with CG13901, -0.395 in the test with CG5862 and -0.273 with RpLP1.

B9: sina (protein)
chain: MSNKINPKRREPTAAAAGAGATGVATNTSTSTGSSSAGNTSSANTSSSSSSSLSSAGGGDAGMSADLTSLFECPVCFDYVLPPILQCSSGHLVCVSCRSKLTCCPTCRGPLANIRNLAMEKVASNVKFPCKHSGYGCTASLVYTEKTEHEETCECRPYLCPCPGASCKWQGPLDLVMQHLMMSHKSITTLQGEDIVFLATDINLPGAVDWVMMQSCFGHHFMLVLEKQEKYDGHQQFFAIVQLIGSRKEAENFVYRLELNGNRRRLTWEAMPRSIHEGVASAIHNSDCLVFDTSIAQLFADNGNLGINVTISLV
On to B9, for which the MAPPIT interaction score with CG13840 was -0.135; in the test with CG5674, -0.0161; in the test with Klp98A, 0.0642; with Rpn13, 0.72.

B10: Treh (protein)
chain: MFKLPTISLLLVSWSCLVALSQAKTYSLPDLTTDYNNAIPVDEEEAQDPFASCKIYCEGNLLHTIQTAVPKLFADSKTFVDMKLNNSPDKTLEDFNAMMEAKNQTPSSEDLKQFVDKYFSAPGTELEKWTPTDWKENPSFLDLISDPDLKQWGVELNSIWKDLGRKMKDEVSKNPEYYSIIPVPNPVIVPGGRFIEFYYWDSYWIIRGLLYSQMFDTARGMIENFFSIVNRFGFIPNGGRVYYHGRSQPPLLTGMVKSYVDFTNDDKFAIDALDTLEHEFEFFVNNHNVTVKNHSLCVYRDSSSGPRPESYREDVETGEEFPTDEAKELHYSELKAGAESGMDFSSRWFISPTGTNDGNRSALSTTSIVPVDLNAYLYWNAKLIAEFHSKAGNTKKVTEYETKAEKLLLGIQEVLWNEEAGVWLDYDMINQKPRDYYTPTNLSPLWVKAFNISESEKISASVMAYIERNKLDSFPGGVPNTLSYTGEQWDAPNVWAPMQYILVEGLNNLNTPEAKNMSLKWATRWVKTNFAAFSKDRHMYEKYNADEFGVGGGGGEYEVQTGFGWSNGVIIEWLSKHGRDISIGSGCGCLAGEKRQ
Turning to B10, the MAPPIT interaction score with CG13560 was -0.19.

B11: RpLP2 (protein)
chain: MRYVAAYLLAVLGGKDSPANSDLEKILSSVGVEVDAERLTKVIKELAGKSIDDLIKEGREKLSSMPVGGGGAVAAADAAPAAAAGGDKKEAKKEEKKEESESEDDDMGFALFE
As for B11, the MAPPIT interaction score in the test with CG13965 was 2.1.
